From PubChem
Most compounds without a hit are left out; they make up all but 3.5% or so of the library.
BoNT F protease: BoNT F light chain protease inhibition; Multiplex microsphere protease cleavage assay, flow cytometry; inhibition, % at 10 µM; 360,000 tested, 0.22% active; AID 588497; in the data active = inhibition above about 35%, passing the limit was not always enough; inconclusive = no clear call, values can overlap the other calls; note: plate controls were buffer without enzyme for full effect and enzyme alone for no effect
Bead autofluor: compound fluorescence in toxin protease inhibitor counterscreen. compound autofluorescence counterscreen, microsphere flow cytometry; stronger effect = higher value. fluorescence intensity (test concentration not listed). 360,000 tested, 3.1% active. AID 624483; in the data active = fluorescence intensity above about 16000; inconclusive = no clear call, values can overlap the other calls
BoNT-A LC inh2: blocks Botulinum neurotoxin A light chain protease | multiplex microsphere protease substrate cleavage, flow cytometry | 360,000 tested, 0.17% active | inhibition, % at 10 µM; note: plate controls were buffer without enzyme for full effect and enzyme alone for no effect
Anthrax LF inh2: blocks Bacillus anthracis lethal factor protease; 360,000 tested, 0.12% active; inhibition, % at 10 µM; P15917; multiplex microsphere protease cleavage assay, LF; AID 588501; note: plate controls were buffer without enzyme for full effect and enzyme alone for no effect
Target sequence (P15917 whole entry, looked up): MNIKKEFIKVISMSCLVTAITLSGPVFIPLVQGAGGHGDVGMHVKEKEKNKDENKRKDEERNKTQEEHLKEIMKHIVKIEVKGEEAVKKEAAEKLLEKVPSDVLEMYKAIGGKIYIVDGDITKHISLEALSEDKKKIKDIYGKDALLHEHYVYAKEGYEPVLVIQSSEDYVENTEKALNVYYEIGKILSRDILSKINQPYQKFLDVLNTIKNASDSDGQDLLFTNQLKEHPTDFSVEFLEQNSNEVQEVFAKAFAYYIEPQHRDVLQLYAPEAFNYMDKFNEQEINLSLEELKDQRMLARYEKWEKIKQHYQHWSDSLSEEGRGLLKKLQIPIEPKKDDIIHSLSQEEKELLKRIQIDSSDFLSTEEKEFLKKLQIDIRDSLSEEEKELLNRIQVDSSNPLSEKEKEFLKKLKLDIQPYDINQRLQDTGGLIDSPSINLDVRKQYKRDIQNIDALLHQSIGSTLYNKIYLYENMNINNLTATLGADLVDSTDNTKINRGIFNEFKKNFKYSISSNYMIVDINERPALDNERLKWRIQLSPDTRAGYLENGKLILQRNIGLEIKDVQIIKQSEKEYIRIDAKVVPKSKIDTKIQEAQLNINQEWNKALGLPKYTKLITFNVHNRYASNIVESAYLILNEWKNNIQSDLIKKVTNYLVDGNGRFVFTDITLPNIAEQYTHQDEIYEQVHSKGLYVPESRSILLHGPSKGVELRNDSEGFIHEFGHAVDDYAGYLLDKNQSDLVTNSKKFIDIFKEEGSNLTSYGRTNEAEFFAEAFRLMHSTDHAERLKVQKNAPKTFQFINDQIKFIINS
Starred values were filed as active, the others as inactive; u = inconclusive. Cut-off read from the data, not from the text of the source, unless noted: active = inhibition above about 30%; inconclusive = no clear call, values can overlap the other calls; inactive = below that.

SMILES	BoNT F protease	Bead autofluor	BoNT-A LC inh2	Anthrax LF inh2
Cc1cccc(Nc2nc(NC(C)C)nc(Oc3ccc(=O)n(C)n3)n2)c1	-4	23566*	-2	-2
CC1(C(=O)Nc2cccc3ccccc23)CCN1C(=O)Cc1ccccc1Cl (configuration not stated)	-6	3641	0	-5
CCCNC(=O)C1(C)CCN(C(=O)c2cc(C(C)(C)C)nn2C)C1 (configuration not stated)	-6	3632	0	-2
CC1(C)NC(=O)N(CC(=O)O)C1=O	-4	17429*	-2	-4
CCC(=O)Nc1ccccc1C(=O)NC1CCCCC1	3	21479*	2	0
COc1ccc(-c2nnc(NC(=O)c3cc(C)on3)s2)cc1	-3	17016*	u	-2
CCn1cc([N+](=O)[O-])c(C(=O)Nc2nc(-c3ccc(C)cc3)c(C)s2)n1	-6	16716*	-1	-1
CC(=O)N1CCc2[nH]c3ccccc3c2C1	-5	17082*	-2	-3
O=C(NCCCN1CCOCC1)c1ccc(CS(=O)(=O)Cc2ccc(Cl)cc2)o1	-6	20919*	-3	-3
Cc1ccsc1CNC(=O)C1(C)CCCN1CC(C)C (configuration not stated)	4	5021	0	7
CCOc1cc(OCC)cc(C(=O)N2CCC[C@H]2C(=O)N2CCC[C@H]2C(=O)N(C)Cc2ccccc2)c1	3	5062	0	-8
CCCCNC(=O)c1nc(C2CCN(S(=O)(=O)c3c(F)cccc3F)CC2)oc1-c1ccccc1	7	5769	0	-8
CC(=O)c1ccc(S(=O)(=O)N2CCN(C(=O)c3ccc(-n4nc(C)c(Cl)c4C)cc3)CC2)cc1	2	3030	0	-8
CS(=O)(=O)Nc1ccc2c(c1)[C@H]1C[C@H](CC(=O)NCc3ccccc3)O[C@H](CO)[C@H]1O2	-7	3938	0	-3
C[C@H]1CN([C@@H](C)CO)S(=O)(=O)c2ccc(Br)cc2O[C@H]1CN(C)C(=O)c1cccnc1	-9	4175	-1	-5
O=C(Cn1cc(COc2ccc3ccccc3c2)nn1)NS(=O)(=O)c1cccc(OC(F)F)c1	-1	2717	0	1
CC(C)C(Cl)=NOC(=O)Nc1ccc(S(N)(=O)=O)cc1	2	3770	-1	-7
CCNC(=O)NC(=O)C(C)OC(=O)c1oc2ccc(OC)cc2c1C (configuration not stated)	4	21371*	4	-21
COCC(=O)Nc1nc2n(n1)C(c1ccc(OC)cc1)CC(c1ccc(OC)cc1)N2 (configuration not stated)	7	21259*	u	-11
COCCNC(=O)C1CCCN(C(=O)c2nc3ccccc3s2)CC1 (configuration not stated)	4	3792	0	6
CC1CC2(CC(C)(C(=O)CSc3nc4ccccc4s3)OC2=O)C(=O)O1 (configuration not stated)	-3	23789*	-3	0
COc1ccccc1-c1cc(C(=O)Nc2ccccc2SC)no1	-4	8096	0	2
COc1cccc(NS(=O)(=O)c2c(C)cc(C)cc2C)c1	-2	20856*	-1	-1
O=C(CSc1nnnn1-c1ccccc1)Nc1ccc(N2CCOCC2)c(Cl)c1	-2	10247	0	-2
O=C(O)CSc1ncnc2sc3c(c12)CCC3	0	19351*	0	0
SMILES	BoNT F protease	Bead autofluor	BoNT-A LC inh2	Anthrax LF inh2
O=C(NCc1ccc(Cl)cc1)C1C2C=CC3(CN(Cc4cccnc4)C(=O)C13)O2 (configuration not stated)	-10	25239*	-6	-3
CC1(c2nc3ccccc3[nH]2)CCC2=Nc3ccccc3CN21 (configuration not stated)	-2	5365	0	0
CCCC(C(=O)NCc1ccccc1)N(C(=O)Cn1nnc(-c2cccs2)n1)c1ccc2c(c1)OCCO2 (configuration not stated)	-35	4125	-1	0
O=C(Nc1ccc(F)cc1)c1cnc(-c2ccccc2)nc1-c1ccccc1	8	18660*	u	-8
COc1cc(-c2[nH]nc3c2C(c2ccoc2)C(C#N)=C(N)O3)cc(OC)c1OC (configuration not stated)	-11	2760	0	-5
CC(C)CC1NC(=O)c2cccnc2-n2c1nc1cc(F)ccc1c2=O (configuration not stated)	0	3710	0	-4
CCC(C(=O)NC1CCCC1)N(C(=O)Cn1nnc(-c2ccc(C)o2)n1)c1cnc2ccccc2c1 (configuration not stated)	-11	26220*	-10	-1
Cc1cccc(NC(=S)NNC(=O)CCn2cc(C)cn2)c1	1	22732*	u	-2
COc1cc(NC(=O)CSCc2cnn(-c3ccccc3)c2-n2cccc2)cc(OC)c1	1	3064	-1	-10
CCC/C=C/c1ccc(CN2C(CC(C)C)C(=O)N(Cc3cn(CCOCOC)nn3)CCS2(=O)=O)cc1 (configuration not stated)	-8	3040	-1	1
CCCC(=O)Nc1cccc(NC(=O)c2ccc(C)c([N+](=O)[O-])c2)c1	0	23307*	u	-1
O=C(c1ccco1)C12CN3CN(CN(C3)C1)C2	2	21201*	4	-4
Cc1ccc(SCc2nc3ccccc3[nH]2)cc1	3	20672*	4	3
O=C(c1cccn2c(=O)c3ccccc3nc12)N1CCC2(CC1)OCCO2	-1	22328*	-1	-1
O=C(O)CCC(=O)N1CCN(c2nc(-c3ccccc3)c3ccccc3n2)CC1	10	3212	-2	-6
CN(C)CCOc1ncnc2c1oc1ccccc12	3	18425*	3	0
Cc1noc(C)c1CSCC(=O)OCc1nc2ccccc2c(=O)n1CC#N	6	21620*	7	1
O=C(NCc1cccc(Cl)c1)c1cccnc1	-9	18154*	u	-2
CN1C=CC(C(C(N)=O)c2ccccc2)c2ccccc21 (configuration not stated)	-2	2971	0	-3
COC(=O)CCCn1cc(CN2CC(N3CCN(C4CCN(C)CC4)CC3)CS2(=O)=O)nn1 (configuration not stated)	-3	4180	0	1
Cc1ccc(C(=O)Nc2ccccc2C(=O)O)cc1S(=O)(=O)NCc1ccccc1	2	2595	0	-1
COc1cccc(-c2nnn(CC(=O)NC3CCCC3)n2)c1OC	0	16511*	-1	-5
CCOC(=O)C1=C(C)NC(C)=C(C(=O)OC)C1c1ccco1 (configuration not stated)	12	6678	0	-1
CCOC(C(=O)OCCCN(CC)CC)(c1ccccc1)c1ccccc1	1	2031	0	0
C=CCSc1n[nH]c(-c2ccc(OCCC)cc2)n1	1	10793	0	-4
Nc1ccc(N2CCCCC2)c2nonc12	-22	3405	33*	9
CCCCc1nnc(NC(=O)CSc2nc(=O)cc(N)n2-c2cccc(C)c2)s1	0	16503*	0	-1
CNC(=O)C1CCC(=O)N1Cc1c[nH]c2ccccc12 (configuration not stated)	8	4187	0	6
COc1ccccc1S(=O)(=O)N(C)C[C@@H]1OCc2cnnn2CCCC(=O)N([C@H](C)CO)C[C@@H]1C	-3	3764	0	3
O=C(Nc1nc(-c2ccc3c(c2)OCCO3)cs1)c1ccco1	-5	6117	0	0
